The text below walks through data of PubChem BioAssay AID1259415 (National Center for Advancing Translational Sciences (NCATS), 2018).

The campaign covered roughly 410,000 compounds. About 18,000 (4.4%) were called active. Another 7% or so got no clear call; they are omitted. Many of the other results were omitted from the sample, so actives are more common in it than they were. A number with no mark means an inactive call. Cut-off read from the data, not from the text of the source: active = activity change below about -60%; inconclusive = no clear call, values can overlap the other calls; inactive = above about -39%.
% is set by controls: 0 for no effect and ±100 for the full control effect.

The nature of this test: qHTS Assay for inhibitors of the human cytomegalovirus (HCMV). The settings on record: HFF cells, HCMV-luciferase reporter, 72 h; at 57.5 µM; hits give low values. The procedure, abridged:
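Two-dose cell screen: HFF monolayers treated with compounds and infected with luciferase-expressing HCMV at 1 PFU/cell, 72 h at 37C, then lysed for luciferase measurement.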
A general note: qHTS replaces the single test concentration by a dilution series.
In the case of `COc1ccc(-n2ccnc(NCCc3ccc(Cl)cc3)c2=O)cc1OC`, the activity change, negative = inhibition was -27.6%. With `COCCn1cnnc1SCC(=O)Nc1cccc(S(=O)(=O)N2CCCCC2)c1` the figure was -23.6%. The value for `Cn1c(=O)c2c(nc(NCCc3ccccc3)n2Cc2ccccc2Br)n(C)c1=O` was 6.41%; that for `Cc1cc(NC(=O)Cn2nc(C(F)(F)F)c3c2CCCC3)no1` was 31%. On to `COc1ccc(NC(=O)CSc2nnc(-c3nnn(-c4ccc(F)cc4)c3C)o2)cc1`, for which the activity change, negative = inhibition is 10.5%. With `S=c1[nH]nc(CSCc2ccc(Cl)cc2Cl)n1-c1ccccc1` the figure was -18.3%.

As for `Cc1nc2sc(C)c(C)n2c(=O)c1S(=O)(=O)NCCc1ccc(Cl)cc1`, the activity change, negative = inhibition was 6.07%. `COC(=O)c1ccc(NC(=O)c2ccccc2NS(=O)(=O)c2ccccc2)cc1`: the activity change, negative = inhibition was -105% (active). The value for `Cn1c(N)c(C(=O)COC(=O)c2ccc3ccccc3c2)c(=O)n(C)c1=O` was 7.39%; that for `Cc1ccc(CSc2nc3cccnc3n2Cc2ccc(C(=O)NC3CC3)cc2)cc1` was 112%. With `COc1ccc(C(=O)Oc2cc(/C=N/NS(=O)(=O)c3ccc(C)cc3)ccc2OC)cc1`, the activity change, negative = inhibition is -102% (active). As to `COc1ccc(Cc2nnnn2CC(=O)O)cc1`, the activity change, negative = inhibition was -17%. For `Cc1ccc(N2CC(C(=O)Nc3cc(Cl)ccc3-n3cncn3)CC2=O)cc1` (configuration not stated), the activity change, negative = inhibition was 4.52%. As to `CCN(C(=O)COC(=O)Cc1c(F)cccc1Cl)c1c(N)n(Cc2ccccc2)c(=O)[nH]c1=O`, the activity change, negative = inhibition is 2.58%. On to `CCN(C(=O)Cn1c(=O)nc(-c2ccccc2)c2cc(Cl)ccc21)c1cccc(C)c1`, for which the activity change, negative = inhibition is -20.1%. The value for `O=C(CCSCc1ccccc1F)N1CCN(c2ccc(Cl)cc2)CC1` was -29.1%.

In the case of `CC(=O)Nc1ccc(S(=O)(=O)N2CCN(c3ccccc3)CC2)cc1`, the activity change, negative = inhibition is -20.6%. With `CC(C)S(=O)(=O)c1oc(-c2ccc(F)cc2)nc1S(=O)(=O)c1ccc(F)cc1` the figure was -98.8% (active). Regarding `CCn1c2ccccc2c2nnc(SCC(=O)O)nc21`, the activity change, negative = inhibition is -4.51%. In the case of `Cc1cc2nc(NC(=O)c3ccc(S(=O)(=O)N4CCOCC4)cc3)sc2cc1C`, the activity change, negative = inhibition was 3.59%. `O=[N+]([O-])c1ccc(NC(=S)N2CCN(c3ccccn3)CC2)cc1`: the activity change, negative = inhibition is -38.3%. Take `CC[C@@H](C)[C@H](NC(=O)CCc1c(C)c2cc3c4c(oc3c(C)c2oc1=O)CCCC4)C(=O)O`: the activity change, negative = inhibition was -33.8%. In the case of `COc1cc2nc(SCc3ccc(F)cc3)n3nc(CCn4c(C)nc5ccccc54)nc3c2cc1OC`, the activity change, negative = inhibition was -1.21%. The value for `O=c1c2ccccc2ncn1CCCCOc1ccccc1F` was -105% (active); that for `COc1ccc(-n2nc3c(c2NC(=O)c2ccc(N4C(=O)CCC4=O)cc2)CSC3)cc1` was 0%. The value for `COc1ccc(OC)c(NC(=O)C2CCN(S(=O)(=O)c3ccc(C)cc3)CC2)c1` was -12.3%. For the molecule `COc1cccc(NC(=O)C2CCN(c3cc(C)nc4c(-c5ccc(Cl)cc5)c(C)nn34)CC2)c1`, the activity change, negative = inhibition was -5.4%. As for `O=S(=O)(NCC(c1ccccc1)N1CCc2ccccc21)c1ccccc1` (configuration not stated), the activity change, negative = inhibition is 1.26%. The value for `Nc1nc(SCC(=O)Nc2ccc(Cl)c([N+](=O)[O-])c2)n[nH]1` was -9.65%.

Regarding `Cc1nn(CC(=O)Nc2ccc(C#N)cc2)c(C)c1[N+](=O)[O-]`, the activity change, negative = inhibition was -33.6%.

As for `Cc1cc(C)c2nc(SCC(=O)N(C)C3CCS(=O)(=O)C3)cc(C)c2c1` (configuration not stated), the activity change, negative = inhibition was 25.8%.

On to `CCC(=C/c1sc2ccc3ccccc3c2[n+]1C)/C=C1\Sc2ccc3ccccc3c2N1C`, for which the activity change, negative = inhibition is -100% (active).

For `Cc1cc(C)c2cc(C#N)c(N3CCNCC3)nc2c1`, the activity change, negative = inhibition is -15.9%.

As to `CCOC(=O)c1c(NC(=O)CCl)sc(C(=O)N(CC)CC)c1C`, the activity change, negative = inhibition is -99% (active). Turning to `COC(=O)c1cccc(Cn2nnc3sc4c(c3c2=O)CCC(C(C)(C)C)C4)c1` (configuration not stated), the activity change, negative = inhibition is 27.6%.

Regarding `CC(=O)N1c2ccc(S(=O)(=O)N3CCC(C(=O)NCc4ccc(F)cc4)CC3)cc2CC1C` (configuration not stated), the activity change, negative = inhibition was -39.5%. Turning to `CC1=NN(C(=O)c2ccc(Br)cc2)C(O)(c2ccccc2)C1` (configuration not stated), the activity change, negative = inhibition is -17.6%. Turning to `O=C(CSc1ncnc2sccc12)NC1CCS(=O)(=O)C1` (configuration not stated), the activity change, negative = inhibition is -22.5%. Take `COc1ccccc1Nc1cc(C(=O)NCCCN(C)C2CCCCC2)c2ccccc2n1`: the activity change, negative = inhibition is -98.1% (active). In the case of `CSc1nc2ccc(S(=O)(=O)N3CCc4ccccc43)cc2s1`, the activity change, negative = inhibition is -81.9% (active).

Consider `Cc1ccccc1CNC(=O)c1cccc(NC(=O)c2nsc3ccccc23)c1`, for which the activity change, negative = inhibition is 66.7%.

In the case of `CN(Cc1ccccc1)C(=O)c1cn(C)c2ccc(S(=O)(=O)N(C)C3CCCCC3)cc2c1=O`, the activity change, negative = inhibition is 13.4%. Turning to `COc1cccc2c1cc1c(=O)n(CC(=O)N3CCN(c4ccccc4)CC3)nc(C)n12`, the activity change, negative = inhibition is 3.76%.

Regarding `CCCSc1ncc(Cl)c(C(=O)Nc2sc3c(c2C(=O)NCCOC)CCCC3)n1`, the activity change, negative = inhibition was -24%.

In the case of `Cc1ccc2nc(COc3ccc(NC(=O)COc4ccccc4F)cc3)cc(=O)n2c1`, the activity change, negative = inhibition was 20.4%. With `Cc1ccc(C)c(NC(=O)C2CCCN(S(=O)(=O)c3cn(C)cn3)C2)c1` (configuration not stated) the figure was 44.9%.

`COc1ccc(N2CCN(c3cc(C)nc4nncn34)CC2)cc1`: the activity change, negative = inhibition was -72.4% (active).
